Inconclusive results are not listed. Unmarked numbers belong to inactive results. The source made the active and inactive calls. The call rests on the fitted dose curve.
Experiment: qHTS for Inhibitors of Cell Surface uPA Generation: Wild-type Protective Antigen (WT-PrAg) Counterscreen for Cherry-picked Compounds; on activity (protection): 0% is about no effect
Conditions: cells, WT protective antigen toxicity counterscreen; series mostly up to 115 µM; activity (protection): at the top concentration
Potency means the concentration at half of the fitted maximal effect.

Compound	activity (protection) [%]	Potency
S=C(Nc1ccccc1Oc1ccccc1)NC1CCCC1	-2.13	
O=C(NNC(=O)C1CC(c2cccs2)=NO1)Nc1ccccc1 (stereo not given)	0.0009	
Cc1ccc(N2C(=O)CC(N3CCN/C3=C3\CC/C(=C\c4ccccc4)C3=O)C2=O)cc1 (stereo not given)	-0.58	
CCOC(=O)C1CCN(CC(=O)Nc2cc(C)nn2-c2nc3ccccc3s2)CC1	12.1	
Cc1nc(N2CCN(c3ccc(Cl)cc3)CC2)[nH]c(=O)c1C	0.512	
CSCC[C@H](NC(=O)[C@H](Cc1ccccc1)n1c(=O)[nH]c2ccccc2c1=O)C(=O)N1CCC[C@H]1C(=O)O	-0.882	
COc1cc(C2/C(=C(\O)c3ccc4c(c3)CC(C)O4)C(=O)C(=O)N2CC2CCCO2)cc(OC)c1OC (stereo not given)	-0.464	
O=C(CCS(=O)(=O)c1ccc2c(c1)NC(=O)CS2)NCc1cccs1	1.32	
C=CS(=O)(=O)c1ccc(Oc2ccc(S(=O)(=O)C=C)cc2)cc1		65.6 µM (active)
O=C(Nc1ccnn1C1CCN(CCCC2CCCC2)CC1)c1ccccc1	-2.33	
CCOC(=O)N1CCc2c(sc3nc4n(c(=O)c23)N=C(C)CS4)C1	-1.1	
CCOc1ccccc1N(CC(=O)Nc1ccc(OC)cc1)S(=O)(=O)c1ccccc1	0.0168	
Cc1cc2c(cc1S(=O)(=O)Nc1ccc(F)cc1)n(C)c(=O)c(=O)n2C	-0.472	
NC(=O)C1CCN(C(=O)c2cccc3ccccc23)CC1	0.996	
O=C(Cc1n[nH]c(=O)c2ccccc12)Nc1cccc(S(=O)(=O)N2CCCCCC2)c1	-2.16	
Cc1noc(C)c1COc1ccc(C(=O)O)cc1	-0.888	
CCCOc1ccc(S(=O)(=O)NNC(=O)c2cc3ccccc3o2)cc1	-2.15	
Cc1cccc(Nc2ccc(NCc3ccccc3)nn2)c1	-1.9	
CCCCN(CC)CCNC(=O)c1cc2cc3ccc(Cl)cc3nc2o1	-2	
N#CCCN(C(=O)COC(=O)c1ccc2c(c1)NC(=O)CS2)c1ccc2c(c1)OCCO2	-1.25	

Compound	activity (protection) [%]	Potency
O=C(O)c1ccc(-n2nnnc2SCc2cccc(Br)c2)cc1	-1.44	
O=C(CCCOc1ccc(Cl)cc1Cl)NCc1ccncc1	0.418	
COc1ccccc1-c1ccc(SCC(=O)NCCc2ccccc2)nn1	-1.14	
O=C(Cn1cnc2c(OCc3ccccc3)ncnc21)NCCCN1CCCC1=O	-1.87	
COC(=O)Cc1c(C)c2ccc(OCC(=O)N3CCCC(C)C3)c(C)c2oc1=O (stereo not given)	-1.64	
Cc1cnc(CNC(=O)C2CCC(=O)N(CCc3cccc(F)c3)C2)[nH]1 (stereo not given)	-0.804	
O=C(CN1CCN(Cc2ccc(Cl)cc2)C1=O)NCc1cccs1	-0.806	
Cc1cc(C)nc(N2N=C(C(F)(F)F)CC2=O)n1	-1.02	
Cn1c(CN2CCCC2)nc2cc(NC(=O)COc3ccccc3)ccc21	-1.34	
CCOC(=O)CN1C(=O)N[C@@H](c2ccccc2)C(C(C)=O)=C1C	0.206	
O=C(NCCc1ccccc1)C1CCC(=O)N(Cc2cccc(C(F)(F)F)c2)C1 (stereo not given)	-1.41	
CCNC(=S)NNC(=O)C(c1ccccc1)c1ccccc1	0.86	
O=C(c1cc(COc2ccc(F)cc2Cl)on1)N1CCCCCC1	0.109	
C[C@@H]1O[C@@H](O[C@@H]2C(=O)c3c(O)cc(O)cc3O[C@H]2c2ccc(O)c(O)c2)[C@H](O)[C@H](O)[C@H]1O	-0.724	
COC(=O)c1ccccc1NC(=O)Nc1nnc(N2CCCCC2C)s1 (stereo not given)		58.5 µM (active)
O=C(/C=C/c1ccc(O)c(O)c1)O[C@@H]1C[C@](O)(C(=O)O)C[C@@H](O)[C@H]1O	-0.319	
CCCCCCCCCOC(=O)C1N2C(=O)[C@@H](NC(=O)COc3ccccc3)[C@H]2SC1(C)C (stereo not given in full)	-2.25	
O=C(NC1CC1)C1CCCN(C(=O)NC2CCCCC2)C1 (stereo not given)	-1.16	
C[C@H]([C@H](O)c1ccccc1)N(C)C(=O)CN	1.02	
COc1ccc(-n2nc(C(=O)Nc3cc(OC)c(OC)c(OC)c3)c3ccccc3c2=O)c(OC)c1	-1.69	
